The supplement of paper PMC11417369
Over roughly 25,000 sequences, “ln(normalized median fluorescence intensity)” has its median near 6.7; the highest 2% begin near 10. Many of the other results were omitted from the sample, so the highest values are more common in it than they were.

System: PfHDP1 homeodomain (GST-tagged)
Test: gcPBM binding intensity (ln(normalized median fluorescence intensity)); higher = stronger DNA binding
Outline: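 Using an Agilent 4 × 180k array, primer-extended double-stranded 36-bp intergenic genomic probes and negative controls were exposed for 1 h to GST-fused P. falciparum DNA-binding domains expressed in E. coli. Binding was carried out in 1× PBS with 1% milk, 0.2 mg/ml BSA, 0.5% salmon testes DNA and 0.03% Triton X-100, and protein was detected with Alexa488 anti-GST antibody and a 488 nm scan. Binding intensity is the highest Masliner-normalised natural-log median intensity across replicate spots of either probe orientation.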

Row | Sequence | gcPBM binding intensity (ln)
1 | TTGAACTCTCTTACGCGTACGTGTTATTATGAAAAT [XGTACX_site6265] | 6.73
2 | TATATCTTAATATTTACACACATGCGCACCCATAAA [CACACA_site5349] | 7.52
3 | TTTTATTTAACTCATAATTTTTTAAAAAACAATTAT [XGTACX_negctrl_site19] | 6.37
4 | ATAAAAATATTATAAGCACACATATATATATATATA [CACACA_site8781] | 9.54
5 | TTTGTTAATTATAAATGTACATATTATATATATATA [XGTACX_site8870] | 8.42
6 | GTCAAATTTTTGTGCACACATATATAGTTATTATTA [CACACA_site2241] | 11.7
7 | ACTAAAAAATATATATGTACATAATAATATATTATT [XGTACX_site1260] | 6.66
8 | ATATATATATATCAGAGTACATTCTTTAAAATATAT [XGTACX_site5915] | 8.7
9 | TATATATTTATTAAATGTACATAACAAAAATGGTAT [XGTACX_site3577] | 7.05
10 | CCCATGCATTTTTGCACACACATATATATATAAATA [CACACA_site1430] | 10.8
11 | TTTTTTTTTTTTTTTGTGCACAATATAATTTTTAAT [GTGCAC_site9747] | 10.8
12 | TATTCGAACAAAAATACATGCACATATGCATAATAA [TGCATGCA_site171] | 10
13 | TATAATCTAACATAATGTACATGTATATGCACTTTA [XGTACX_site369] | 8.43
14 | TTTCAAAATGTGTAAAATAAAAATAATATCATTACA [TGCATGCA_negctrl_site521] | 6.42
15 | GTTCATCACATATACACATGCATATTCTAATATGTA [TGCATGCA_site809] | 7.25
16 | ATCATTTTTAAAGGAACACACAAAAAAAATTAAAAT [CACACA_site4878] | 6.76
17 | CCACGAGAATATATAGTGCATAATAATTTTTTTTTG | 8.82
18 | TTAAAATTCAAAAAAAAAAATCAGAATATCAGAAAA [CACACA_negctrl_site1361] | 5.92
19 | TTTTTTTTTTTTTATACACACATTAAAATAAAAAAG [CACACA_site3946] | 6.74
20 | TTTATTTATATAATTACACACATATATACACAAATG [CACACA_site8903] | 6.83

Row | Sequence | gcPBM binding intensity (ln)
21 | TATTATAATTTTATATGTACACATATATAAATATAT [XGTACX_site4054] | 6.29
22 | TATATATTTTTATGCACACACAAAGAAAATTTTCCT [CACACA_site2863] | 10.8
23 | TGAATAAATATATATACACACCCATATATATATATA [CACACA_site8833] | 9.21
24 | GTTTACTAATATTGCACACGAATATGAAAAAGAGAA [CACACA_site2897] | 10.6
25 | AAGAAAATATAAAATGCACACTATAAATTGTATATA [CACACA_site7928] | 9.72
26 | ATTTAGAAAAATAAAACACACATATATCTGTAAATA [CACACA_site6119] | 6.53
27 | CATTATGTCATAAATGCACACATATATATATACATA [CACACA_site8454] | 9.98
28 | TAATATATTATAAACACATGCACATTAATAATAACT [TGCATGCA_site708] | 8.38
29 | TCTTTTATGCACATTGAGTAAACAACATATTTTTAA [TGCATGCA_negctrl_site561] | 10.9
30 | ATATATATATATATTGTGCACAAAAAAAAATAAGCA | 10.7
31 | ATATATATATTAATTACACACAAAAAAAAAAAAAAA [CACACA_site1165] | 7.49
32 | CAGACGCACGTATTTGCACACATTGCCACGTAATTA [CACACA_site3349] | 10.2
33 | TTTTATCTTTTTTTATTTTAATGTATTATTTTTATG [XGTACX_negctrl_site24] | 6.61
34 | AAATAATAAATTATAACACACATATATATATATATA [CACACA_site4045] | 9.33
35 | ATATTTATACTATACACACCCAATTTAAAAAAAAAT [CACACA_site1163] | 7.11
36 | AATATCATCAAACGCACACATACATAAATATATTAT [CACACA_site2174] | 7.74
37 | ATCATATTTTTATGTGTGCACTTTTTTTTTTTTTTT [GTGCAC_site9555] | 8.73
38 | AGGTGCAAAAATAAAACATGCAAAAATAAAAATGAA [TGCATGCA_site502] | 10.7
39 | AAAAAACTATTATGTGCATGCACAAGTCAGGTAAAT [TGCATGCA_site791] | 11.3
40 | ACCCAATTTTTTAGTACACACATATAAATATATAAA [CACACA_site4944] | 6.86

Row | Sequence | gcPBM binding intensity (ln)
41 | CACTTTAATTTATGCACACATATGGAACAACAGCCA [CACACA_site994] | 10.6
42 | ATTTTATTTAAATACACACACATATATATATTATAT [CACACA_site4607] | 7.14
43 | TTTTTTATTATTATGTGTACGAATATGTGCATATAA [XGTACX_site1364] | 9.93
44 | TTTTTATTACATAATTAAAAAAAATAATAAAATAAA [XGTACX_negctrl_site249] | 6.03
45 | AATATAATAATATTTTGTACATATCCTATGTATGAG [XGTACX_site8601] | 6.5
46 | TTTATGACTTGAAAAAGTACACATATATTTATGCAA [XGTACX_site5451] | 6.31
47 | GAGATTTATTTATGTGCACACTAGAACAATTGGATC [CACACA_site2090] | 10.5
48 | ATTTTACATATTTGCACACATATATTTATATACATA [CACACA_site854] | 10.6
49 | CATTATGTTGTAAATGCACACATACATATACACAGT [CACACA_site8990] | 9.81
50 | TTCTTAAGGAACGAACGTACAGAATAAAAAGTAAAA [XGTACX_site4294] | 6.61
51 | TTTAATTTTCGGTGTGCACACAACTATGAGTTTTTA [CACACA_site3034] | 11.2
52 | CTTTTTTTTTTATGCACACACAATTATACATTCCTT [CACACA_site3877] | 10.6
53 | AAAAATAAAATATATACATGCATATACATATTATAT [TGCATGCA_site668] | 6.31
54 | TATATCAAAATACATACACACATTTGTATTTACATT [CACACA_site5485] | 6.58
55 | ATATATATAAATATATGTACATAAATATATTTGTAA [XGTACX_site6715] | 6.71
56 | TTTGAAATAAATAATGCACACTCTACATATATACGT [CACACA_site2244] | 10.6
57 | TATATATGTATATGTGTGCACCTTATTTCTTTTATT [GTGCAC_site9513] | 9.55
58 | AACTGAGAAACCGAAGTGCAATATGTATATATACAT | 9.08
